Screens deposited in PubChem BioAssay by National Center for Advancing Translational Sciences (NCATS).
TRPML1 blocker – blocks the human TRPML1 channel. AID 624415. TRPML1-inducible cells, Ca2+ dye fluorescence, FDSS; hits give low values; inhibition of EC80 agonist-evoked calcium signal. activity change, negative = inhibition, % (no concentration beside the values). Q9GZU1. 0.02% of 390,000 active; in the data active = activity change below about -50%; inconclusive = between about -30% and that limit;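 also: stimulus is agonist 54-4 at its EC80 concentration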
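TRPML1-DL cells, Tet-induced overnight (~16 h, 37 °C) at 1,500 cells/well, were loaded with Ca8 no-wash dye plus quencher for 45-90 min at room temperature. Compounds were pinned during FDSS kinetic reading; agonist 54-4 at EC80 (4 uM final) then added.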
Glioma ERSR ind – inducers of ER stress response in human glioma cells | U87-MG GRP78 promoter luciferase reporter, 16 h | Potency, µM, hits mostly activators | 0.02% of 420,000 active | AID 602332; also: series mostly up to about 76 µM; nearly all actives have a fitted effect of over 35% in size
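Stably transfected U87-MG glioma cells carrying a GRP78-based luciferase sensor; 16 h compound incubation. Luminescence end-point read 10 min after Bright-Glo addition at room temperature.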
ALOX12 inh – blocks human arachidonate 12S-lipoxygenase | P18054 | purified 12hLO, xylenol orange hydroperoxide absorbance | Potency, µM (series often up to 108 µM), actives largely listed as inhibitors | 1.1% of 580,000 active
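Hydroperoxide product was detected by ferrous iron/xylenol orange as the 573 to 405 nm absorbance ratio. Arachidonic acid at 40 uM (final) was turned over for 30 min at room temperature by 150 nM human 12hLO, pH 7.0 Hepes buffer, after 15 min compound preincubation.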
TRPML1 agonist – agonists of human TRPML1 channel. TRPML1-expressing cells, Ca2+ dye fluorescence, FDSS. activation, % (no concentration beside the values). 0.12% of 410,000 active. AID 624414; in the data active = activation above about 50%; inconclusive = mostly about 30% to 49%
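TRPML1-DL cells, Tet-induced overnight (~16 h, 37 degrees C), loaded 45-90 min at room temperature with Ca8 no-wash calcium dye plus quencher. FDSS fluorescence: 10 s baseline, compound pin-transfer, 110 s agonist read, then EC80 54-4 (4uM final) and 110 s antagonist read.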
Vif-A3F inh – blocks the Vif interaction with APOBEC3F; HeLa A3F-eYFP + Vif (tagged APOBEC3F with the HIV-1 protein that degrades it), YFP fluorescence increase; Potency, µM (doses to about 46.1 µM); 0.2% of 390,000 active; AID 602313; also: nearly all actives have a fitted effect of over 65% in size
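HeLa cells stably expressing Vif plus C-terminally eYFP-tagged A3F were seeded, incubated overnight at 37 deg C, dosed with compound, incubated overnight again at 37 deg C. Yellow fluorescence (Ex 488/Em 500-530) reported blocked Vif-mediated A3F-eYFP degradation.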
Vif-A3G inh – Vif-A3G binding inhibition; 0.076% of 410,000 active; HeLa A3G-eYFP + Vif (tagged APOBEC3G with the HIV-1 protein that degrades it), YFP fluorescence, overnight; Potency, µM (highest dose often 46.1 µM), most hits filed as inhibitors; AID 602310; Q9HC16; also: nearly all actives have a fitted effect of over 60% in size
Target sequence (Q9HC16 whole entry, looked up): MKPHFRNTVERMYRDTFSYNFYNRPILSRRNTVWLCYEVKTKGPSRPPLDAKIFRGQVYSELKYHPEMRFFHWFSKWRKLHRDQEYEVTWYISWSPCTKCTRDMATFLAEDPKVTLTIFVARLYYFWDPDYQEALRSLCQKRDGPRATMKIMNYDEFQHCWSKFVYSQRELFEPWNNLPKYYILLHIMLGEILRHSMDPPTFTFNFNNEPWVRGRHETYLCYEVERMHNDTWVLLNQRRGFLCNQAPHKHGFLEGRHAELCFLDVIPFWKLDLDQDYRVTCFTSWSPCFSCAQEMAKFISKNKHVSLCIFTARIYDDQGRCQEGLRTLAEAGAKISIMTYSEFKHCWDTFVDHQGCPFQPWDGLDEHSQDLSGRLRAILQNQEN
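Read-out is eYFP fluorescence (Ex 488/Em 500-530) from Vif-expressing HeLa A3G-eYFP cells; more signal means A3G escaped Vif-mediated degradation. Cells plated overnight, compound pinned in, incubated overnight at 37 deg C.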
A number is an active result; ! = repeats disagree; [ ] = dose if it differs, or a comment. Compounds with a hit are over-represented: about 1.3% of the library has one in this group of screens. Unless noted, calls follow the shape of the dose curve; as a rule, active = well fitted curve in the direction sought with a large enough effect; inconclusive = small, poorly fitted or top-dose-only effect, or another doubt; inactive = no such curve, though single readings can be large; an effect the other way counts as inactive or inconclusive.

Screening CC(C)C1=NOC2(CCCN(Cc3ccccn3)C2)C1 (stereo not given) returned ALOX12 inh inactive.
For C[C@]12CC[C@@H]3c4ccc(OC(=O)N(CCCl)CCCl)cc4CC[C@H]3[C@@H]1CC[C@@H]2O the results were Glioma ERSR ind inactive.
Screening CN1CCN(c2ccc(C#N)cn2)CC1 returned ALOX12 inh inactive.
`C/C=C(/C)C(=O)O[C@H]1C(C)=C2[C@H]([C@@H]1OC(=O)CCCCCCC)[C@@](C)(OC(C)=O)C[C@H](OC(=O)CCC)[C@@]1(O)[C@H]2OC(=O)[C@@]1(C)O` gave Glioma ERSR ind 0.016µM! and ALOX12 inh inactive.
Screening C[C@]12CC[C@@H]3c4cc(O)c(O)cc4CC[C@H]3[C@@H]1CC[C@@H]2O returned TRPML1 blocker inactive, Glioma ERSR ind inactive, ALOX12 inh 7.9µM, TRPML1 agonist inactive, Vif-A3F inh inactive and Vif-A3G inh inconclusive.
For CCCCCn1c(NC(=O)c2ccco2)c(C(=O)OCC)c2nc3ccccc3nc21 the results were TRPML1 blocker inactive, Glioma ERSR ind inactive, TRPML1 agonist inactive, Vif-A3F inh inconclusive and Vif-A3G inh 11µM.
Cc1ccc(NC(=O)N(Cc2ccc3c(c2)OCO3)C2CCN(Cc3ccccc3)CC2)cc1Cl was read as TRPML1 blocker inactive, Glioma ERSR ind inactive, ALOX12 inh 45µM, TRPML1 agonist inactive, Vif-A3F inh inactive and Vif-A3G inh inactive.
`CN1CCCC12Cc1ccccc1CN(C(=O)Cc1cccc(Cl)c1)C2` (stereo not given) gave ALOX12 inh inactive[6.33 µM].
Screening CCN1CCCCC12Cc1ccccc1CN(C(=O)Cc1ccccc1)C2 (stereo not given) returned ALOX12 inh 6.3µM.
For CC1CCN(C(CC(=O)c2ccccc2)C(=O)c2ccccc2)CC1 (stereo not given) the results were TRPML1 blocker inactive, Glioma ERSR ind inactive, ALOX12 inh 8.9µM, TRPML1 agonist inactive, Vif-A3F inh inactive and Vif-A3G inh inactive.
For COc1cc2c(cc1OC1CCCC1)NC(=O)C21CCN(Cc2cccnc2)CC1 the results were ALOX12 inh inactive.
O=C(c1cn(CCCOc2ccccc2Cl)c2ccccc12)C(F)(F)F was read as ALOX12 inh inactive.
Screening Cc1ccc(N2C(=O)NC(=O)/C(=C\C=C\c3ccco3)C2=O)cc1C returned TRPML1 blocker inactive, Glioma ERSR ind inactive, ALOX12 inh 40µM, TRPML1 agonist inactive, Vif-A3F inh 22µM and Vif-A3G inh inconclusive.
For COc1ccc(CC(=O)N2[C@H]3CC[C@@H]2c2cnc(-c4ccc(F)cc4)nc2C3)cc1OC the results were ALOX12 inh inactive.
`O=C(NC[C@H]1C[C@@H]2CCN1C[C@@H]2CN1CCN(c2ccc(F)cc2)CC1)Nc1ccsc1` gave ALOX12 inh inactive.
Screening CCCCCCCCn1sccc1=O returned TRPML1 blocker inactive, Glioma ERSR ind inactive, ALOX12 inh 45µM, TRPML1 agonist inactive, Vif-A3F inh inconclusive and Vif-A3G inh inactive.
`Cn1nc(C2CCCCC2)cc1[C@H]1CN2CC[C@H]1C[C@@H]2CNC(=O)N1CCOCC1` gave ALOX12 inh inactive.
`O=S(=O)(c1ccc(F)cc1)N1[C@H]2CC[C@@H]1c1cncnc1C2` gave ALOX12 inh inactive.
`Cc1ccc(OCCn2cccc2/C=C2/C(=O)NC(=O)N(Cc3ccco3)C2=O)cc1` gave TRPML1 blocker inactive, Glioma ERSR ind inactive, ALOX12 inh 35µM, TRPML1 agonist inactive, Vif-A3F inh inconclusive and Vif-A3G inh inactive.
For CC(C)N1C(=O)CC2(CC[N+](C)(CCOC(=O)C(O)(c3ccccc3)c3ccccc3)CC2)C1=O (stereo not given) the results were TRPML1 blocker inactive, Glioma ERSR ind inactive, ALOX12 inh 35µM, TRPML1 agonist inactive, Vif-A3F inh inactive and Vif-A3G inh inactive.
`Cn1cccc1/C=C1\C(=O)NC(=O)N(Cc2ccco2)C1=O` gave TRPML1 blocker inactive, Glioma ERSR ind inactive, ALOX12 inh inconclusive, TRPML1 agonist inactive, Vif-A3F inh inactive and Vif-A3G inh inactive.
Screening c1ccc(-c2nc(N3CCOCC3)s[n+]2-c2ccccc2)cc1 returned TRPML1 blocker inactive, Glioma ERSR ind inactive, ALOX12 inh 32µM, TRPML1 agonist inactive, Vif-A3F inh inactive and Vif-A3G inh inactive.
For COc1ccc(N2C(=O)/C(=C/c3ccc(C)o3)C(=O)NC2=S)cc1 the results were TRPML1 blocker inactive, Glioma ERSR ind inactive, ALOX12 inh 13µM, TRPML1 agonist inactive, Vif-A3F inh inactive and Vif-A3G inh inactive.
`COc1ccc(OC)c(N2C(=O)/C(=C/c3ccco3)C(=O)NC2=S)c1` gave TRPML1 blocker inactive, Glioma ERSR ind inactive, TRPML1 agonist inactive, Vif-A3F inh inactive and Vif-A3G inh inactive.
Cn1nc(C2CCCCC2)cc1[C@H]1CN2CC[C@H]1C[C@@H]2CNS(=O)(=O)c1ccccc1 was read as ALOX12 inh inactive.
`O=C(NCc1ccc(F)cc1)[C@H]1CN2CCC1C[C@@H]2Cn1cc(COc2ccccc2)nn1` (stereo not given in full) gave ALOX12 inh inactive.
For COc1ccc(-c2cc([C@H]3CN4CC[C@H]3C[C@@H]4CNC(=O)C3CCC3)n(C)n2)cc1OC the results were ALOX12 inh inactive.
For Cc1ccc(N2C(=O)NC(=O)/C(=C\C=C\c3ccco3)C2=O)cc1 the results were TRPML1 blocker inactive, Glioma ERSR ind inactive, ALOX12 inh inactive, TRPML1 agonist inactive, Vif-A3F inh inactive and Vif-A3G inh inconclusive.
Cc1cc(/C=C2\C(=O)NC(=O)N(Cc3ccco3)C2=O)c(C)n1-c1ccc(O)cc1 was read as TRPML1 blocker inactive, Glioma ERSR ind inactive, ALOX12 inh 35µM, TRPML1 agonist inactive, Vif-A3F inh inactive and Vif-A3G inh inactive.
CCC[N+]12CCC(CC1)C(C(O)(c1ccccc1)c1ccccc1)C2 (stereo not given) was read as TRPML1 blocker inactive, Glioma ERSR ind inactive, ALOX12 inh inconclusive, TRPML1 agonist inactive, Vif-A3F inh inactive and Vif-A3G inh inactive.
Screening COCC(=O)NC[C@H]1C[C@@H]2CCN1C[C@@H]2CN1CCN(c2ccccn2)CC1 returned ALOX12 inh inactive.
CN(C)c1ccc2c(c1)N=C(c1ccco1)OP2(=S)N1CCOCC1 (stereo not given) was read as TRPML1 blocker inactive, Glioma ERSR ind inactive, ALOX12 inh 20µM, TRPML1 agonist inactive, Vif-A3F inh inactive and Vif-A3G inh inactive.
